# Experimental data from PubChem BioAssay AID463190 (Sanford-Burnham Center for Chemical Genomics, 2010).
# Among all 330,000 compounds or so, about 7,300 (2.2%) were called active. This is one part of a sample in which actives are shown more often than they occur.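 How the source made its calls: active means inhibition of at least 40%; inactive means the rest.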
# Experiment: growth inhibitors of tim10-1 mutant yeast, primary screen, luminescence, uHTS (AID 463190);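 further: mutant grown at 25 °C; 0% = DMSO wells with yeast and 100% = wells holding no yeast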
# Details: S. cerevisiae tim10-1 ts strain growth, BacTiter-Glo, 24 h; at 20 µM; hits give high values
row,Compound,inhibition
1,O=C(COC(=O)CCCSc1nc2ccccc2[nH]1)Nc1ccc(Oc2ccccc2)cc1,14.2% (inactive)
2,CCOc1ccc(CCNC(=O)C2=C(C)C(=O)OC23CCC(C)CC3)cc1OCC (stereo unspecified),19.9% (inactive)
3,CCC(=O)Nc1nc2ccccc2n1Cc1ccccc1C,40.8% (active)
4,CCCCCCCNC(=O)C1(CC2CC(c3cccc(Br)c3)=NO2)CCN(C(=O)c2cc(OCC)c(OCC)c(OCC)c2)CC1 (stereo unspecified),-4.27% (inactive)
5,COc1ccc(C(=O)COC(=O)COc2ccc(C)c(C)c2)cc1,10.1% (inactive)
6,CCS(=O)(=O)Nc1ccc(C2=NN(S(=O)(=O)c3ccc(F)cc3)C(c3ccco3)C2)cc1 (stereo unspecified),13.9% (inactive)
7,Cc1ccc(S(=O)(=O)n2nc(OC(=O)C(C)(C)C)cc2N)cc1,25.5% (inactive)
8,N/C(=N\OC(=O)CCCC(=O)O)c1ncc(C(F)(F)F)cc1Cl,1.66% (inactive)
9,CCc1ccc(OCC(=O)NCC(c2ccc(Cl)cc2)N2CCCCC2)cc1 (stereo unspecified),34.1% (inactive)
10,FC(F)(F)c1nnc2c3ccccc3c(Cl)nn12,17.8% (inactive)
11,COc1ccc(CNC(=O)C2(CC3CC(c4ccccc4)=NO3)CCN(C(=O)c3cccc(O)c3)CC2)cc1 (stereo unspecified),2.25% (inactive)
12,CCn1c(-c2cc(OC)ccc2OC)csc1=Nc1c(C)n(C)n(-c2ccccc2)c1=O,22.1% (inactive)
13,COc1ccc(C(=O)COC(=O)CNC(=O)c2cccs2)cc1Br,-2.83% (inactive)
14,COc1ccc(S(=O)(=O)c2c[nH]c(=S)[nH]c2=O)cc1Cl,-8.62% (inactive)
15,O=C(O)c1ccccc1CSc1nc2ccccc2s1,2.18% (inactive)
16,Cc1[nH]c2ccccc2c1C(=O)COC(=O)c1c(-c2ccccc2)noc1C,52.3% (active)
17,O=C(CC(O)(C(F)(F)F)C(F)(F)F)Nc1ccc(Cl)c(Cl)c1,85.2% (active)
18,COc1ccc(NC(=O)/C(C#N)=C\c2cc(OC)c(OCc3ccc(C(=O)O)cc3)cc2Br)cc1,26.4% (inactive)
19,CCOC(=O)C1(S(=O)(=O)c2ccccc2)CCN(Cc2ccccc2)CC1,41.1% (active)
20,CCOC(=O)C1CCN(C(=O)c2ccccc2N(C)S(=O)(=O)c2ccccc2)CC1,25% (inactive)
21,CCN1CCN(C(c2cccnc2)c2cc(Cl)c3cccnc3c2O)CC1 (stereo unspecified),50.7% (active)
22,CCOc1cc2[nH]c(=S)n(Cc3ccc(C(=O)N4CCN(C)CC4)cc3)c(=O)c2cc1OCC,4.68% (inactive)
23,COc1ccc(C(=O)c2c(C)oc3cc([N+](=O)[O-])c(O)c([N+](=O)[O-])c23)cc1,12.5% (inactive)
24,COC(=O)N(NC(=O)C(O)(C(C)C)C(C)C)c1ccccc1,-7.63% (inactive)

row,Compound,inhibition
1,O=S(=O)(c1ccc(-c2ccno2)s1)N1CCCCC1,9.27% (inactive)
2,Cc1ccnc(NC(=O)Cn2ccc([N+](=O)[O-])n2)c1,14.6% (inactive)
3,C[n+]1ccccc1C1CCCC/C1=N\Nc1ccc([N+](=O)[O-])cc1[N+](=O)[O-] (stereo unspecified),28% (inactive)
4,COc1cc(C(=O)NCC(=O)NCCSc2ccc(Br)cc2)cc(OC)c1OC,9.46% (inactive)
5,FC(F)(F)c1cccc(NC(=S)Nc2cccc(Cl)c2)c1,48.1% (active)
6,CCOc1ccc(S(=O)(=O)Nc2nc3cc(OC)ccc3s2)cc1,-15.2% (inactive)
7,CC1OC2C(OC1C)N(S(C)(=O)=O)CCN2S(C)(=O)=O (stereo unspecified),1.46% (inactive)
8,CN(C(=O)CC1C(=O)NCCN1Cc1ccc2ccccc2c1)C1CCOCC1 (stereo unspecified),29.6% (inactive)
9,O=C(/C=C/c1ccc(Cl)cc1Cl)c1cccnc1,25% (inactive)
10,COc1cccc(CNc2nc3nc4c(c(=O)n3[nH]2)CCC4)c1,-3.51% (inactive)
11,N#CCOc1ccc(C2=NO[C@@H]3[C@@H]4C[C@@H]([C@H]5C(=O)N(c6ccc7c(c6)OCO7)C(=O)[C@@H]45)[C@H]23)cc1,18.3% (inactive)
12,COc1ccc(/C=C2\SC(=O)N(CCC(=O)NC3CCS(=O)(=O)C3)C2=O)cc1 (stereo unspecified),-0.597% (inactive)
13,O=C(Nc1ccc(Cl)cc1)Nc1nnc(/C=C/c2ccccc2)s1,5.19% (inactive)
14,O=C(O)c1cccc2c1C(=O)N(C1CCCC1)C2,8.44% (inactive)
15,COc1ccc(CNC(=O)[C@@H]2CC=C[C@@H]3CCN(C4CC4)C(=O)[C@@H]32)cc1,6.25% (inactive)
16,O=C(NC1Cc2ccccc2C1)c1cc(COc2cccc(C(F)(F)F)c2)on1,18.4% (inactive)
17,O=C1Nc2ccc(Br)cc2/C1=N/N=C/C1=C(N2CCOCC2)C(=C\c2ccccc2)/CC1,45.5% (active)
18,NC(=O)c1ccsc1NC(=O)c1ccco1,-3.6% (inactive)
19,CCC(=O)Nc1ccc(S(=O)(=O)Nc2c(NC)c3ccccc3oc2=O)cc1,27% (inactive)
20,COc1ccc(C)cc1Nc1n[n+](-c2ccccc2)c(-c2cccc(Cl)c2Cl)s1,22.9% (inactive)
21,CC(C)(C)CN1CCNC(=O)C1CC(=O)NC1Cc2ccccc2C1 (stereo unspecified),16.6% (inactive)
22,O=[N+]([O-])c1ccc(N/N=C2/CCCCC2c2ccccn2)c([N+](=O)[O-])c1 (stereo unspecified),42% (active)
23,O=C1c2ccccc2C(=O)c2c1cccc2N1CCN(Cc2ccccc2)CC1,49.4% (active)
24,COc1ccc(N2C(=O)CC(Sc3n[nH]c(-c4ccc(C)cc4)n3)C2=O)cc1 (stereo unspecified),54.7% (active)

row,Compound,inhibition
1,O=C(COC(=O)c1ccccc1Br)Nc1nnc(-c2ccccc2)o1,0.631% (inactive)
2,Cc1ccnc(N2CCN(C(=O)CSc3nc4ccccc4nc3N3CCCCC3)CC2)c1,2.78% (inactive)
3,COc1ccc(Cc2nnc(SCC(=O)Nc3ccc(C)c(C)c3)o2)cc1OC,7.89% (inactive)
4,O=C(NC1CCCC1)C(=O)c1c[nH]c2ccccc12,-16.2% (inactive)
5,CCCCn1c(CCCNC(=O)CC)nc2ccccc21,0.782% (inactive)
6,CCC(NC(=O)c1ccccc1NC(=O)c1ccccc1)C(=O)NNC(=O)CSc1nc2ccccc2o1 (stereo unspecified),11% (inactive)
7,COc1ccc(C2=NN(C(C)=O)C(c3ccccc3)C2)cc1 (stereo unspecified),19.4% (inactive)
8,Cc1ccc(C(=O)N/C(=C/c2cccs2)C(=O)N2CCCCC2)cc1,19.1% (inactive)
9,CC1CCN(CCCNC(=O)CN2C(=O)CSc3ccc(S(=O)(=O)N4CCCCC4)cc32)CC1,25.2% (inactive)
10,Cc1cccc(NC(=O)Nc2cccc(Oc3c(F)c(F)c(F)c(F)c3F)c2)c1,21.3% (inactive)
11,CC1CCCC(C)N1C(=O)CN1CCN(c2nc(-c3ccc(F)cc3)cs2)CC1 (stereo unspecified),56.2% (active)
12,O=C(Nc1ccc(Cl)c(Cl)c1)c1ccccc1NC(=O)C1CC=CCC1C(=O)O (stereo unspecified),14.6% (inactive)
13,O=C(c1cccc(Cl)c1)N1CCN(Cc2ccccc2)CC1,-7.29% (inactive)
14,OC(CNCC1CCCO1)Cn1c2ccc(Br)cc2c2cc(Br)ccc21 (stereo unspecified),45.7% (active)
15,COc1ccc(-c2ccc3nnc(SCC(=O)Nc4ccc(NC(C)=O)cc4)n3n2)cc1,-13% (inactive)
16,N/C(=N\OC(=O)Cc1ccccc1[N+](=O)[O-])c1ccc(Br)cc1,57% (active)
17,COC(=O)C1(CCSC)NC(c2ccc(OC)cc2OC)C2C(=O)N(c3cccc(C(C)=O)c3)C(=O)C21 (stereo unspecified),8.92% (inactive)
18,Cc1nc2ccc(C(=O)N3CCSCC3)cc2s1,4.92% (inactive)
19,Nc1nc2n(n1)C(c1ccco1)CC(c1ccc(Cl)c(Cl)c1)N2 (stereo unspecified),20.9% (inactive)
20,CCc1nc2sc(C(=O)O)c(N)c2c2c1CCCC2,-71.8% (inactive)
21,CC(=NNC(=O)c1ccc2nc[nH]c2c1)c1ccc(Br)cc1,9.94% (inactive)
22,CCCCN(CCCC)CC(O)Cn1c2ccccc2c(=O)c2ccccc21 (stereo unspecified),14.3% (inactive)
23,CCOC(=O)C1CCN(C(=O)C2CCCN(S(=O)(=O)c3ccc(OC)c(Cl)c3)C2)CC1 (stereo unspecified),-9.18% (inactive)
24,CC1CCN(C(=O)c2ccc(CSc3ccc(Cl)cc3)cc2)CC1,24.5% (inactive)

row,Compound,inhibition
1,Cc1[nH]n(-c2ccccc2)c(=O)c1CCOC(=O)c1ccc(C(F)(F)F)cc1,16.7% (inactive)
2,COc1cccc(CNCc2ccc3c(c2)OCO3)c1,-13% (inactive)
3,CC(=O)c1ccc(NC(=O)c2ccc3c(Cl)c4c(nc3c2)CCCC4)cc1,13.3% (inactive)
4,c1ccc(-c2cnc(CN3CCN(c4ccccc4)CC3)o2)cc1,2.4% (inactive)
5,O=C(CSc1ccc2nnc(-c3ccccc3)n2n1)N1CCCc2ccccc21,-0.717% (inactive)
6,Cc1ccc2nc(N3CCN(C(=O)c4ccco4)CC3)sc2c1,6.64% (inactive)
7,O=C1CSC2=NCN(c3ccccc3)CN12,-4.56% (inactive)
8,O=C1[C@@H](c2ccccc2)[C@@H](c2ccccc2)N1c1cccnc1,66.6% (active)
9,CCC(=O)c1ccc(OCC(=O)N(CC)CC2COc3ccccc3O2)cc1 (stereo unspecified),18.9% (inactive)
10,O=C(O)c1cccc(NC(=S)N/N=C/c2c[nH]c3ccccc23)c1,19% (inactive)
11,O=C(Nc1nnc(SCc2c(Cl)cccc2Cl)s1)C1CCCO1 (stereo unspecified),42.5% (active)
12,O=S(=O)(/C=C/c1ccccc1)N1CCNCC1,7.28% (inactive)
13,CCc1ccc(CN(C)C(C)C(=O)Nc2ccc(S(=O)(=O)N3CCCC3)cc2)cc1 (stereo unspecified),24.9% (inactive)
14,Cc1nonc1C(=O)N/N=C/c1ccc(O)cc1,51.4% (active)
15,Cc1nc(NC(=O)CCC(=O)O)sc1C(=O)N(C)C,3.6% (inactive)
16,CN1c2ccccc2-c2nc3ccccc3n2C1c1ccco1 (stereo unspecified),42.1% (active)
17,CCOC(=O)c1c(-c2ccccc2)oc2ccc(OCC(=O)NN)cc12,45.4% (active)
18,CC(C)CC(=O)NC(=S)Nc1ccc(F)cc1F,49.5% (active)
19,CCOC(=O)c1csc(CCNC(=O)c2oc3c(Cl)cc(C)cc3c2C)n1,19.2% (inactive)
20,CN(C)c1ccc(/C=C/C(=O)c2ccc(O)cc2)cc1[N+](=O)[O-],15.8% (inactive)
21,CCN(Cc1ccncc1)C(=O)CCc1ccccc1,-0.112% (inactive)
22,CC(=O)NS(=O)(=O)c1ccc2c(c1)Cc1cc(S(=O)(=O)NC(C)=O)ccc1-2,-1.53% (inactive)
23,CN(C)CCN(C(=O)C1CCCCC1)c1nc2cc3c(cc2s1)OCO3,16.1% (inactive)
24,COc1ccc(NC(=O)C2COc3ccccc3O2)cc1 (stereo unspecified),21.5% (inactive)
